SW480 rerep = inducers of DNA re-replication in SW480 colon cancer cells; SW480 DNA re-replication, Hoechst DNA content imaging, 48 h; Potency, µM (highest dose often 46.1 µM), without a hit: at the highest dose re-replication activation, actives largely listed as activators; 340,000 tested, 1.8% active; AID 624297; note: % of control where 0% means no effect; nearly all actives have a fitted effect of over 55% in size
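Readout is total intensity of Hoechst-stained nuclei, excited at 405 nm and collected at 500-530 nm. Compound treatment lasted 48 hr at 37 C in 5% CO2 before staining.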
PTAP TSG101 blk = blocks PTAP/TSG101 interaction to inhibit HIV-1 budding; Q99816; Fluorescence polarization, FITC-PTAP peptide / Tsg101 binding; Potency, µM (titrated, usually from 115 µM), without a hit: at the top dose activity change, negative = inhibition, hits mostly inhibitors; 340,000 tested, under 10 active; AID 493005; active = well fitted inhibition curve with a large enough effect in the main read-out, with a control signal flat, not every such curve was filed as active; inconclusive = small, poorly fitted or top-dose-only effect, or effect the other way, or a change in a side signal; inactive = no such curve, though single readings can be large or run the other way; note: % of control where 0% means no effect
Target sequence (Q99816 whole entry, looked up): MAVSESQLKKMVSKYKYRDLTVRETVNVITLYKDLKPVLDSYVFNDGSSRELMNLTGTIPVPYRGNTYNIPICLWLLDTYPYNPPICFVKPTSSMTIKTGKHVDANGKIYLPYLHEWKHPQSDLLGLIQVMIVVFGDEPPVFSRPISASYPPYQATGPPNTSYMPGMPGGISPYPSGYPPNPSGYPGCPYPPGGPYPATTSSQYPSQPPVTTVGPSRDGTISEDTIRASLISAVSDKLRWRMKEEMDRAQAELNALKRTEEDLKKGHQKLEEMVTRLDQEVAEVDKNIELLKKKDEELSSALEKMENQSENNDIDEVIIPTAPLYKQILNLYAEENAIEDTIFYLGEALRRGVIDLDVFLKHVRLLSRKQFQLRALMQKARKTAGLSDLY
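Fluorescence anisotropy tracks displacement of a FITC-tagged PTAP peptide (50 nM) from the Tsg101 binding domain (10 uM), following a 20 min room-temperature incubation at pH 7.5.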
KB-3-1 cytotox = KB-3-1 parental cell cytotoxicity | KB-3-1 viability, CellTiter-Glo ATP luminescence, 72 h | Potency, µM (top dose mostly 46.1 µM), most hits filed as cytotoxic | 400,000 tested, 1.4% active; note: % is set by controls: 0 for no effect and ±100 for the full control effect; nearly all actives have a fitted effect of over 60% in size
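Using CellTiter-Glo luminescence, growth of non-resistant KB-3-1 adenocarcinoma cells is assessed 72 h after pin-tool compound addition at 37 °C. Normalized responses across the concentration series yield fitted curves.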
PINK1 expr mod = changes PINK1 expression | PINK1 immunofluorescence, high-content cytometry, 24 h | Potency, µM (highest dose often 76.6 µM), inactives show top-dose activation (PINK1 increase), hits mostly activators | 410,000 tested, 0.2% active; active = well fitted activation curve with a large enough effect; inconclusive = small, poorly fitted or top-dose-only effect; cell line not stated here; note: % of control where 0% means no effect; nearly all actives have a fitted effect of over 65% in size
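PINK1 protein, normally rapidly degraded, was detected by immunofluorescence after 24 hour compound treatment of a stable cell line. Titration data (5 concentrations) came from laser-scanning cytometry, with CCCP-treated wells as controls.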
MCF10A rerep = inducers of DNA re-replication in MCF 10A breast cells; MCF 10A DNA re-replication, Hoechst nuclear intensity, 48 h; Potency, µM (doses to about 46.1 µM), inactives show at the highest dose activity, positive = re-replication, usual class: activators; 350,000 tested, 2.9% active; AID 624296; note: % of control where 0% means no effect; nearly all actives have a fitted effect of over 50% in size
KB-V1 MDR tox = KB-V1 MDR subline cytotoxicity; 400,000 tested, 3.4% active; AID 1347076; Potency, µM (top dose mostly 46.1 µM), most hits filed as cytotoxic; KB-V1 MDR cells viability, CellTiter-Glo, 72 h; note: % is set by controls: 0 for no effect and ±100 for the full control effect; nearly all actives have a fitted effect of over 60% in size
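qHTS viability screen in drug-selected KB-V1 MDR cells: 72 h compound treatment at 37 degrees C, ATP luminescence end point.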
* marks the source's active call; other numbers are inactive results; i = inactive; ? = inconclusive; . = not tested or not shown; ! = a repeat was not active; [ ] = another dose, or the depositor's remark. Compounds with a hit are over-represented: about 6.8% of the library has one in this group of screens. Unless noted, calls come from the whole dose curve; as a rule, active = well fitted curve in the direction sought with a large enough effect; inconclusive = small, poorly fitted or top-dose-only effect, or another doubt; inactive = no such curve, though single readings can be large; an effect the other way counts as inactive or inconclusive. Potency is the fitted concentration of half-maximal effect.

SMILES | SW480 rerep | PTAP TSG101 blk | KB-3-1 cytotox | PINK1 expr mod | MCF10A rerep | KB-V1 MDR tox
CCCCNC(=O)C[C@@H]1C[C@@]2(C(=O)OC)CCCCC=C2N(Cc2ccc3c(c2)OCO3)C1=O | . | . | i | . | . | ?
CCOc1ccccc1NC(=O)C1CCCN(C(=O)NCc2ccccc2)C1 (stereo not drawn) | -11% | -2% | i | 1%[38.3 µM] | 2% | 8.2µM*
Cc1cnc(SCC2CCCO2)nc1C1CCCN(C(=O)C2=NNC(=O)CC2)C1 (stereo not drawn) | . | . | . | 0% | . | .
Cc1ccc(NC(=O)C2CCCN(c3ncnc4c3nc3n4CCCCC3)C2)nc1 (stereo not drawn) | -1% | -1% | i | 0% | 5% | i
COc1ccc(C2c3ccc4ccccc4c3Oc3ncn(CCCN(C)C)c(=N)c32)cc1 (stereo not drawn) | 12µM* | -8% | ? | -2% | 21µM* | ?
CC(c1ccccc1)n1c(SCC(=O)N2CC(=O)Nc3ccccc32)nc2ccccc2c1=O (stereo not drawn) | . | -1% | ? | 1% | ? | ?
COCCn1c(C)cc(C(=O)CSc2cc(C)c3ccccc3n2)c1C | 14% | -1% | i | 1% | 27% | 2.3µM*
CCc1nc(SC)ncc1C(=O)N1CCN(c2cc(C)ccc2C)CC1 | . | . | i | 3% | . | i
COc1ccc(-n2cc(CN(C)C(C)c3ccncn3)c(-c3cccc(F)c3)n2)cc1 (stereo not drawn) | 7% | -7% | i | 2% | 13µM* | ?
CCCC1=C(C(=O)OCC)C(c2ccc(OC)c(CSc3ccccn3)c2)C(C#N)=C(N)O1 (stereo not drawn) | 14% | 0% | i | 8% | ? | 21µM*
O=c1[nH]c(SCc2cccc(Cl)c2)nc2c1CCC2 | . | . | i | 3% | . | i
CCN(c1cc(C)cc(C)c1)S(=O)(=O)c1nnc(NC(=O)C2CCCCC2)s1 | . | . | . | 2% | . | .
COc1cc(C#Cc2c(C=O)n(C)c3ccccc23)cc(OC)c1 | 8.2µM* | -3% | ? | ? | 5.8µM* | i
COc1ccc2c(c1)CCc1cnc(-n3ncc(C(=O)NCCCc4ccncc4)c3C)nc1-2 | . | . | . | 2% | . | .
COc1ccc(CNc2nc(-c3ccco3)nn2C(=O)CC(C)C)cc1 | . | . | . | 1% | . | .
COc1ccc(NC(=O)C2CCCCN2S(=O)(=O)c2ccc(F)cc2)cc1 (stereo not drawn) | -1% | -3% | i | 1% | -5% | i
Cc1cc(C(=O)N2CC=C(c3ccccc3)CC2)c2ccccc2n1 | 1.3µM* | -1% | ? | 0% | ? | 1.5µM*
CCCCn1cc(S(=O)(=O)c2ccc(Cl)cc2)c(=O)c2cc(F)c(N3CCCC(C)C3)cc21 (stereo not drawn) | . | . | i | 2% | . | i
CCN(CC(=O)Nc1ccccc1-c1ccccc1)Cc1nc2ccccc2c(=O)[nH]1 | ? | -3% | 8.2µM* | 2% | 6.5µM* | ?
O=C(NCc1ccc(F)cc1)C1CCN(C(=O)c2ccc(-n3ccc4ccccc43)s2)CC1 | . | . | i | -1% | . | i
COc1cc(/C=C2/SC(=O)NC2=O)ccc1OC(=O)c1ccco1 | 0% | -2% | 10µM* | 2% | ? | ?
Cn1c(CSCc2ccc(Cl)cc2Cl)n[nH]c1=S | 5% | -1% | i | -1% | -1% | ?
CCOc1ccc(-n2c(-c3ccccc3)c[n+]3c2CCC3)cc1 | 16% | -8% | i | -1% | 3% | ?
CCCn1cnnc1CNC(=O)[C@H]1O[C@@H](n2ccc(N)nc2=O)[C@H](O)[C@@H]1O | . | . | i | 0% | . | i
O=C(NN(c1ccccc1)c1ccccc1)c1ccc([N+](=O)[O-])o1 | 12µM* | 1% | ? | 2% | ? | ?
SMILES | SW480 rerep | PTAP TSG101 blk | KB-3-1 cytotox | PINK1 expr mod | MCF10A rerep | KB-V1 MDR tox
CCc1ccc(C(=O)/C=C/c2ccc([N+](=O)[O-])o2)cc1 | 9%[9.22 µM] | 2% | ? | 3% | 8.9µM* | ?
CCOc1ccc(CCNC(=O)c2cn(CC)c3ccc(S(=O)(=O)N4CCCCCC4)cc3c2=O)cc1OCC | . | . | i | 0% | . | i
CCCOc1ccc(Nc2nc(SC)ncc2C(=O)OCC)cc1 | . | . | i | 2% | . | i
COc1cc2cc(C)c3nnc(SCC(=O)Nc4cc(C)on4)n3c2cc1OC | -16% | 0% | i | 1% | -1% | i
COc1ccc(Nc2nc(C)nc3c2nnn3Cc2ccccc2Cl)c(OC)c1 | 0% | 0% | i | 4% | 3.3µM* | i
COc1cc2c(cc1OC)C(C)N(C(=O)c1ccc(Cl)c(S(=O)(=O)N3CCCCC3)c1)CC2 (stereo not drawn) | 18% | -2% | 12µM* | 3% | 5% | i
COc1cccc(C2=NOC(C(=O)NCc3cccnc3)C2)c1 (stereo not drawn) | 8% | 0% | i | 7% | 15% | i
Cc1ccc(NS(=O)(=O)c2ccc3[nH]c4c(c3c2)CCCCCC4)cc1 | . | . | ? | 5% | . | i
CCCCCCCCCCCCCC[n+]1ccc(C)cc1 | ? | . | . | . | 55% | .
COc1ccc(C)cc1S(=O)(=O)N1CCCCCC1 | 10% | -8% | i | 0% | ? | i
COC(=O)c1ccc(C(=O)OC)c(NC(=S)N2CCCCC2C)c1 (stereo not drawn) | 1% | 0% | i | 2% | 1% | 15µM*
CCc1ccc(C(=O)C(C)OC(=O)Cc2n[nH]c(=O)c3ccccc23)cc1 (stereo not drawn) | ? | -3% | 9.2µM* | 2% | 15µM* | ?
Cc1oc2ccc(O)c(CN3CCN(Cc4ccccc4)CC3)c2c1C(=O)Nc1cccc(Cl)c1C | . | . | . | 2% | . | .
Cc1cc(C)cc(NC(=O)c2ccc([N+](=O)[O-])o2)c1 | ? | -8% | ? | -4% | 3.3µM* | 13µM*
O=c1cc(-c2ccccc2)c2ccc(O)c(CN3CCCCC3)c2o1 | -1% | 0% | i | 8%[38.3 µM] | ? | 13µM*
Cc1ccc(-n2nnnc2SCn2nnc3ccccc3c2=O)cc1 | -5% | -12% | i | 1% | -2% | i
CC1=Nc2cc(C(=O)NCCc3ccc(Cl)cc3)ccc2Sc2c(C)ccc(C)c21 | . | . | 2.6µM* | 0% | . | 1.6µM*
CC(C)(C)c1ccc(C(=O)NNC(=S)NC(=O)c2cccnc2)cc1 | 15µM* | -10% | ? | -3% | 9% | ?
C=CCn1c(CCNC(=O)c2ccc(Cl)c(Cl)c2)nnc1SCCOc1ccc(OC)cc1 | 10% | -10% | i | -7%[38.3 µM] | 21µM* | 5.2µM*
CCOc1cc(NC(=O)c2cccs2)c(OCC)cc1NC(=O)c1ccccn1 | ? | -3% | i | 10% | 8.2µM* | i
CC(=O)[C@@H]1[C@@H](C(=O)c2ccc(F)cc2)[C@]2(C(=O)Nc3ccccc32)[C@H]2C=Cc3cc(F)ccc3N12 | ? | -2% | i | 2% | 21µM* | i
O=C(O)CSC1CC(=O)N(c2ccc(Cl)c(Cl)c2)C1=O (stereo not drawn) | -6% | -1% | i | -1% | -1% | i
CCn1cc([N+](=O)[O-])c(C(=O)N2N=C(c3ccc4ccccc4c3)CC2c2ccccc2O)n1 (stereo not drawn) | 23% | -2% | ? | -2% | ? | i
CCCCOc1ccc(S(=O)(=O)Nc2cccnc2)cc1 | -2% | -1% | 26µM* | . | -5% | 5.8µM*

Source: PubChem BioAssay
